Results filed as inconclusive are left out. Active and inactive are the calls of the source. Unless noted, the call rests on the fitted dose curve; in most records, active means well fitted curve in the direction sought with a large enough effect; inconclusive means small, poorly fitted or top-dose-only effect, or another doubt; inactive means no such curve, though single readings can be large; an effect the other way counts as inactive or inconclusive. Peptide text beside a SMILES is read from it.
Columns and labels:
[1] = molecular target: Cytochrome P450 3A4 (Homo sapiens) (UniProt P08684); assay: qHTS Assay for Inhibitors and Substrates of Cytochrome P450 3A4 (AID 884); further: series mostly up to about 57 µM; on the % scale 0 is the no-effect control and ±100 the full control effect; nearly all actives have a fitted effect of over 50% in size
Sequence of Cytochrome P450 3A4 (Homo sapiens) (P08684 whole entry, looked up): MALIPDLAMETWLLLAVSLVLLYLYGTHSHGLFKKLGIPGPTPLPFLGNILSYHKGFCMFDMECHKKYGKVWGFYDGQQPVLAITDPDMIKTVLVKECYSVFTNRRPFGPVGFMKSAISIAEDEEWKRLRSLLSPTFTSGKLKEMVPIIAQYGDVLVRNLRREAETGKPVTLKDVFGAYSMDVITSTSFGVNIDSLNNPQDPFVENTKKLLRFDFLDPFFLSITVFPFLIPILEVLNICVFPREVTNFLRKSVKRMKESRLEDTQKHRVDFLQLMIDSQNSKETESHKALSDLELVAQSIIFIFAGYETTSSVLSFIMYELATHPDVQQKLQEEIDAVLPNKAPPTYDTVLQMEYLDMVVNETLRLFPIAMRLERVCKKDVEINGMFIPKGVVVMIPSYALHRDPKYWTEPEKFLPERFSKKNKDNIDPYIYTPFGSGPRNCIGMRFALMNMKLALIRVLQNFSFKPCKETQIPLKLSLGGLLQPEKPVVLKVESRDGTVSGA
How it was run: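 Luminescent readout of luciferin produced by CYP3A4 (20 nM) dealkylation of Luciferin-PPXE, 25 uM (its KM). NADPH-driven reaction ran 60 min at RT after 10 min compound preincubation; data scaled to 57 uM ketoconazole as 100% inhibition.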

[2] = Confirmation and Secondary Assay for Modulators of Hemoglobin Beta Chain Splicing at IVS2 654 locus (AID 910);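 further: HeLa cells stably carrying EGFP split by mutant beta-globin IVS2-654 intron; % of control where 0% means no effect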
How it was run: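 HeLa cells stably expressing EGFP interrupted by β-globin IVS2-654 intron, seeded overnight in Opti-MEM/2% FCS, then treated 2 days at 37 °C. Restored splicing read as total peak GFP intensity per well by laser scanning cytometry (488 nm excitation, 500–520 nm emission); 500 nM antisense PNA as control.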

[3] = Confirmation and Secondary Assay for Modulators of Hemoglobin Beta Chain Splicing at IVS2 705 locus (AID 930);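 further: HeLa cells stably expressing the EGFP-705 splicing reporter; series mostly up to about 46 µM; % of control where 0% means no effect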
How it was run: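 HeLa cells stably carrying EGFP interrupted by mutant beta-globin IVS2-705 intron (CMV-driven) were seeded at 500 cells/well, treated next day with compound for 2 days at 37C; corrected splicing restores EGFP, read as total peak GFP intensity per well.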

[4] = qHTS Assay for Identification of Small Molecule Agonists for Hypoxia Response Element Signaling Pathway (AID 914; active means well fitted activation curve with a large enough effect in the signal ratio, with a control signal flat, not every such curve was filed as active; the % refers to the signal ratio; further: % of control where 0% means no effect); conditions: ME-180 HRE-bla reporter, beta-lactamase ratio, CoCl2, 17 h; stronger effect = higher value
How it was run: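 ME-180 cells carrying an HRE-driven beta-lactamase reporter were treated with compounds in a titration series plus an EC50 level of CoCl2 for 17 h at 37 degrees Celsius; CCF4 readout as the 460nm/530nm ratio gave AC50 values.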

[5] = molecular target: Cytochrome P450 2D6 (Homo sapiens) (UniProt P10635); assay: qHTS Assay for Inhibitors and Substrates of Cytochrome P450 2D6 (AID 891); further: potency means the concentration at half of the fitted maximal effect; nearly all actives have a fitted effect of over 60% in size
Sequence of Cytochrome P450 2D6 (Homo sapiens) (P10635 whole entry, looked up): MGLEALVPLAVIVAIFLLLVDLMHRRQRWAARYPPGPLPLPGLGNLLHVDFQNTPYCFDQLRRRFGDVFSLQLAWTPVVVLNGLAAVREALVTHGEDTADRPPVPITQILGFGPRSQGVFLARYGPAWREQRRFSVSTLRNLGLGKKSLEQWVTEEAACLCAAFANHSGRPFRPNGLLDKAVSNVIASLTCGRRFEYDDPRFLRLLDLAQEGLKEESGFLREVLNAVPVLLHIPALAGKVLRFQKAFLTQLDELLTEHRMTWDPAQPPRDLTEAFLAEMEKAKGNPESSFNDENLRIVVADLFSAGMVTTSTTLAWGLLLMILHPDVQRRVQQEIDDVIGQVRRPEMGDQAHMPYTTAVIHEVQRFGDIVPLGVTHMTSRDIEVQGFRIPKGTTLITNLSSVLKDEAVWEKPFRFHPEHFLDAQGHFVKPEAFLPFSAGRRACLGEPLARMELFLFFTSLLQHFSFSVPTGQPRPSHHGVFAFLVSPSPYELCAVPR
How it was run: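 Luminescent read-out of luciferin formed by 5 nM human CYP2D6 demethylating 30 uM Luciferin-ME EGE (Km level) over 60 min at room temperature after NADPH regeneration addition. Data normalized to full inhibition by 1.43 uM quinidine.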

[6] = Cell Viability - LYMP2-001 (AID 921);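 further: series mostly up to about 92 µM; 0% = DMSO only and full inhibition = tetraoctylammonium bromide control wells; nearly all actives have a fitted effect of over 70% in size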
How it was run: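 Human lymphoblastoid cells (Coriell), 2500 per well, were preincubated 5 hr at 37 C, then exposed to compounds in complete medium for 24 hr at 37 C. Cellular ATP was read by CellTiter-Glo luminescence; AC50 from Hill fits of concentration-response data.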

[7] = MultiTox-Fluor Cytotoxicity Assay - LYMP1-001 - Dead Cells (AID 946);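 further: 0% = DMSO and 100% = tetraoctylammonium bromide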
How it was run: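 AC50 from Hill fit of concentration-response; data normalized to DMSO (basal) and 15 uM tetraoctylammonium bromide (100%). LYMP1-001 lymphoblastoid cells, 2500/well, 16 hr compound at 37 C; dead-cell protease fluorescence, Ex/Em 485/520.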

[8] = MultiTox-Fluor Cytotoxicity Assay - LYMP1-001 - Live Cells (AID 947);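 further: 0% = DMSO only and full inhibition = tetraoctylammonium bromide control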
[9] = Cell Viability - LYMP1-002 - Assay at 16 hr (AID 948);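 further: 0% = DMSO alone and full effect = 92 µM tetraoctylammonium bromide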
How it was run: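 Human lymphoblastoid cells (LYMP1-002), 2500/well, were preincubated 5 hr at 37 C, then exposed to compounds for 16 hr at 37 C in complete medium. Cellular ATP was read by CellTiter-Glo luminescence after 30 min at room temperature; AC50 from Hill fits.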

[10] = molecular target: Pyruvate kinase (Leishmania mexicana) (UniProt Q27686); assay: qHTS Validation Assay for Inhibitors of Leishmania Mexicana Pyruvate Kinase (AID 945);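 further: 0% = DMSO only neutral control wells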
Sequence of Pyruvate kinase (Leishmania mexicana) (Q27686 2-499 E452W): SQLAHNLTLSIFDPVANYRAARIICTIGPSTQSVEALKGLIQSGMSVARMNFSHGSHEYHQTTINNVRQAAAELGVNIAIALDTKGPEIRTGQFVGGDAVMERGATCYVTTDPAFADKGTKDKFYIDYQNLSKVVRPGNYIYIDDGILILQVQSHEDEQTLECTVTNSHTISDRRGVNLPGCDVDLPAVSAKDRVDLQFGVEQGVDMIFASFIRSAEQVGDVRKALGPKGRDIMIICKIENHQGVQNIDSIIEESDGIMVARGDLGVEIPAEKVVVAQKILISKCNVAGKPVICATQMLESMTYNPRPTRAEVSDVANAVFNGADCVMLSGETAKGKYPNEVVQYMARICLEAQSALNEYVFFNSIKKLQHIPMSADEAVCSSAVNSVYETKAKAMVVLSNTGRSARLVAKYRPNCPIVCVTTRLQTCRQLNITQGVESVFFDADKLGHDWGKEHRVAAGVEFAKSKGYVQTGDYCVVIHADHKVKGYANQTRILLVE
How it was run: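 LmPYK E451W 0.2 nM; 0.5 mM PEP, 0.1 mM ADP, 7 mM MgCl2, 50 mM KCl, imidazole pH 7.2, 0.01% Tween 20, 0.05% BSA; 1 h RT; PKLight luminescence; DMSO-normalized.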

[11] = molecular target: Cytochrome P450 3A4 (Homo sapiens) (UniProt P08684); assay: qHTS Assay for Activators of Cytochrome P450 3A4 (AID 885); further: nearly all actives have a fitted effect of over 65% in size
How it was run: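 CYP3A4 activity: Luciferin-PPXE O-dealkylation, 25uM substrate, 200mM KPO4, RT throughout. Read-out is luciferase luminescence; higher values reflect activation.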

Cc1ccc(S(=O)(=O)NC(=O)NN2CC3CCCC3C2)cc1 (stereo unspecified)
inactive: Potency [1] | Potency [2] | Potency [3]

O=C(O)c1cc(=O)c2c(OCC(O)COc3cccc4oc(C(=O)O)cc(=O)c34)cccc2o1
inactive: Potency [1] | Potency [2] | Potency [3]

O=C(NC(Cc1cc(=O)[nH]c2ccccc12)C(=O)O)c1ccc(Cl)cc1 (stereo unspecified)
inactive: Potency [1] | Potency [2] | Potency [3]

CN1C(C(=O)Nc2ccccn2)=C(O)c2sccc2S1(=O)=O
inactive: Potency [1] | Potency [2] | activation [4] -9.7% | Potency [3]

CN1CCC(=C2c3ccccc3CCc3sccc32)CC1
active: Potency [5] 1260 nM
inactive: Potency [2] | Potency [3]

COc1c2occc2cc2ccc(=O)oc12
inactive: Potency [2] | Potency [6] | Potency [3] | Potency [7] | Potency [8] | Potency [9]

CCN(CCO)CCCC(C)Nc1ccnc2cc(Cl)ccc12 (stereo unspecified)
inactive: Potency [2] | Potency [3]

Nc1nc(Cl)nc2c1ncn2[C@H]1C[C@H](O)[C@@H](CO)O1
inactive: Potency [1] | Potency [2] | Potency [3]

O=C(c1ccccc1)c1ccc2n1CCC2C(=O)O (stereo unspecified)
inactive: Potency [1] | Potency [2] | Potency [3]

CS(=O)(=O)OCCCCOS(C)(=O)=O
inactive: Potency [1] | Potency [2] | Potency [6] | Potency [3] | Potency [7] | Potency [8] | Potency [9]

CC1Cc2ccccc2N1NC(=O)c1ccc(Cl)c(S(N)(=O)=O)c1 (stereo unspecified)
inactive: Potency [1] | Potency [2] | Potency [3]

NS(=O)(=O)c1cc(C(=O)O)c(NCc2ccco2)cc1Cl
inactive: Potency [2] | activation [4] -15.7% | Potency [6] | Potency [3] | Potency [7] | Potency [8] | Potency [9]

c1ccc2[nH]c(-c3cscn3)nc2c1
inactive: Potency [2] | activation [4] -2.82% | Potency [6] | Potency [3] | Potency [7] | Potency [8] | Potency [9]

Nc1ccc(S(N)(=O)=O)cc1
inactive: Potency [2] | Potency [3] | Potency [7] | Potency [8] | Potency [9]

CC(=O)N1CCN(c2ccc(OC[C@H]3CO[C@](Cn4ccnc4)(c4ccc(Cl)cc4Cl)O3)cc2)CC1
inactive: Potency [10]

Cc1cc2c(s1)Nc1ccccc1N=C2N1CCN(C)CC1
inactive: Potency [1] | Potency [2] | Potency [3]

COC(=O)[C@H](Cc1ccccc1)NC(=O)[C@@H](N)CC(=O)O (H-Asp-Phe-OMe)
inactive: Potency [1] | Potency [6] | Potency [7] | Potency [8] | Potency [9]

O=C1c2c(O)cc(O)cc2OC(c2ccc(O)c(O)c2)C1O (stereo unspecified)
inactive: outcome [11]

CCCOc1ccc2nc(NC(=O)OC)[nH]c2c1
inactive: Potency [1] | Potency [2] | Potency [3]

Cc1cccc(CN2CCN(C(c3ccccc3)c3ccc(Cl)cc3)CC2)c1 (stereo unspecified)
inactive: outcome [11] | Potency [2] | Potency [3]

O=C(O)c1cn(-c2ccc(F)cc2)c2cc(N3CCNCC3)c(F)cc2c1=O
inactive: Potency [1] | Potency [2] | Potency [3]

CN(C)CCc1c[nH]c2ccc(Cn3cncn3)cc12
inactive: Potency [1] | Potency [2] | Potency [3]

Source: PubChem BioAssay (NCATS)
